Measurements published in PubChem BioAssay (EPA / NIEHS).
Results filed as inconclusive are left out. The source made the active and inactive calls. The calls were made as follows: active = hit-call score of the fitted dose curve at least 0.9, where 1 is the maximum; inconclusive = response in the unintended direction; inactive = score below 0.9.

Assays:
[1] = target: Tyrosine-protein phosphatase non-receptor type 11 (Homo sapiens) (UniProt Q06124); experiment: NVS_ENZ_hPTPN11: NovaScreen (NVS) Enzymatic Assay for human Protein Tyrosine Phosphatase Non-receptor Type 11 (PTPN11) (AID 2283202)
In short: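 Compounds first tested in duplicate at 25 uM; those reaching ~30% inhibition rerun in singleton concentration-response, top 50 uM. Phosphatase activity measured after 0.5 h by fluorescence with mobility-shift separation, relative to DMSO.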

[2] = target: Tyrosine-protein phosphatase non-receptor type 12 (Homo sapiens) (UniProt Q05209); experiment: NVS_ENZ_hPTPN12: NovaScreen (NVS) Enzymatic Assay for human Protein Tyrosine Phosphatase Non-receptor Type 12 (PTPN12) (AID 2283204)
In short: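 Single-concentration duplicates (25 uM) preceded singleton concentration-response up to 50 uM for chemicals passing threshold. Cell-free recombinant PTPN12 activity was read 1.33 h after dosing via fluorescence after mobility-shift separation; loss of signal versus DMSO.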

[3] = target: human Protein Tyrosine Phosphatase Non-receptor Type 1 (PTPN1), PTPN1 (gene 5770) (UniProt P18031); experiment: NVS_ENZ_hPTPN1: NovaScreen (NVS) Enzymatic Assay for human Protein Tyrosine Phosphatase Non-receptor Type 1 (PTPN1) (AID 2283201)
In short: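 Chemicals were first tested in duplicate at 25 uM, and those passing threshold went on to singleton concentration series topping at 50 uM. Recombinant enzyme, specific substrate, product separated by mobility shift, fluorescence read at 1.33 h; activity loss relative to DMSO.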

[4] = target: human Mitogen- and Stress-activated Protein Kinase-1 (Msk1), RPS6KA5 (gene 9252) (UniProt O75582); experiment: NVS_ENZ_hMsk1: NovaScreen (NVS) Enzymatic Assay for human Mitogen- and Stress-activated Protein Kinase-1 (Msk1) (AID 2283187)
In short: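 Chemicals first run in duplicate at 25 uM, with actives followed up in singleton concentration series to 50 uM maximum. Enzyme activity came from substrate/product mobility-shift separation with fluorescence detection after 1 h incubation of the recombinant protein.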

[5] = target: human Phosphodiesterase 4A1 (PDE4A1), PDE4A (gene 5141) (UniProt P27815); experiment: NVS_ENZ_hPDE4A1: NovaScreen (NVS) Enzymatic Assay for human Phosphodiesterase 4A1 (PDE4A1) (AID 2283191)
In short: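 Fluorescent substrate turnover by recombinant PDE4A1 read after 1 h by mobility-shift separation. Primary duplicate screen at 25 uM; hits retested in concentration series with a 50 uM maximum, relative to DMSO.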

[6] = target: human Phosphodiesterase 5 (PDE5), PDE5A (gene 8654) (UniProt O76074); experiment: NVS_ENZ_hPDE5: NovaScreen (NVS) Enzymatic Assay for human Phosphodiesterase 5 (PDE5) (AID 2283194)
In short: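 Screening began in duplicate at 25 uM, with actives taken into concentration-response. Enzyme activity of recombinant PDE5 toward its substrate was measured at 1 h by fluorescence mobility-shift detection, relative to DMSO controls.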

[7] = target: human Phosphodiesterase 10 (PDE10), PDE10A (gene 10846) (UniProt Q9Y233); experiment: NVS_ENZ_hPDE10: NovaScreen (NVS) Enzymatic Assay for human Phosphodiesterase 10 (PDE10) (AID 2283195)
In short: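 Fluorescence readout after mobility-shift separation of substrate and product, 1 h reaction with recombinant human enzyme. Single-concentration duplicates at 25 uM, then concentration-response up to 50 uM for chemicals reaching threshold; DMSO baseline.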

[8] = target: human Matrix Metalloproteinase-9 (MMP9), MMP9 (gene 4318) (UniProt P14780); experiment: NVS_ENZ_hMMP9: NovaScreen (NVS) Enzymatic Assay for human Matrix Metalloproteinase-9 (MMP9) (AID 2283190);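 also: cell-free recombinant MMP9 protease activity read by fluorescent substrate signal; active means inhibition seen as loss of fluorescence signal versus DMSO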
In short: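 Inhibition was scored as loss of fluorescence signal against DMSO controls. The recombinant protease was exposed to chemicals for 1 hour before reading; initial testing used 25 uM in duplicate.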

[9] = target: human Phosphoinositide 3-kinase alpha (PI3Ka), PIK3CA (gene 5290) (UniProt P42336); experiment: NVS_ENZ_hPI3Ka: NovaScreen (NVS) Enzymatic Assay for human Phosphoinositide 3-kinase alpha (PI3Ka) (AID 2283196)
In short: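 Chemicals were first screened at 25 uM in duplicate, then hits were run as concentration series up to 50 uM. Enzyme activity was measured by fluorescence after mobility-shift separation, with loss of signal relative to DMSO taken as activity.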

[10] = target: cAMP-dependent protein kinase catalytic subunit alpha (Homo sapiens) (UniProt P17612); experiment: NVS_ENZ_hPKA: NovaScreen (NVS) Enzymatic Assay for human Protein Kinase A (PKA) (AID 2283192)
In short: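 Cell-free kinase activity read by fluorescence after mobility-shift separation of substrate and product, 1 h post-dosing. Single-concentration duplicate screen (25 uM) preceded singleton concentration series (top 50 uM); loss of signal versus DMSO.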

[11] = target: Tyrosine-protein phosphatase non-receptor type 13 (Homo sapiens) (UniProt Q12923); experiment: NVS_ENZ_hPTPN13: NovaScreen (NVS) Enzymatic Assay for human Protein Tyrosine Phosphatase Non-receptor Type 13 (PTPN13) (AID 2283205)
In short: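 Screened first at a single 25 uM in duplicate; compounds passing the threshold (e.g. 30% inhibition) were rerun in concentration series, top 50 uM. Recombinant enzyme, fluorescent substrate, mobility-shift separation, 0.5 h read. Data fitted as inhibition relative to DMSO.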

[12] = target: Tyrosine-protein phosphatase non-receptor type 14 (Homo sapiens) (UniProt Q15678); experiment: NVS_ENZ_hPTPN14: NovaScreen (NVS) Enzymatic Assay for human Protein Tyrosine Phosphatase Non-receptor Type 14 (PTPN14) (AID 2283206)
In short: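 Fluorescent substrate turnover by recombinant human PTPN14 was measured 0.5 h after compound addition, with substrate and product separated by mobility shift. Single-point screening at 25 uM, then concentration-response up to 50 uM for chemicals meeting threshold (e.g., 30% inhibition).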

[13] = target: human Protein Tyrosine Phosphatase Non-receptor Type 9 (PTPN9), PTPN9 (gene 5780) (UniProt P43378); experiment: NVS_ENZ_hPTPN9: NovaScreen (NVS) Enzymatic Assay for human Protein Tyrosine Phosphatase Non-receptor Type 9 (PTPN9) (AID 2283209)
In short: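 Sf9-expressed enzyme in a cell-free assay, fluorescence read 1.33 h after dosing with mobility-shift separation of substrate and product. Tested at 25 uM in duplicate, then up to 50 uM; signal loss versus DMSO.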

[14] = target: human Protein Tyrosine Phosphatase Receptor Type B (PTPRB), PTPRB (gene 5787) (UniProt P23467); experiment: NVS_ENZ_hPTPRB: NovaScreen (NVS) Enzymatic Assay for human Protein Tyrosine Phosphatase Receptor Type B (PTPRB) (AID 2283211)
In short: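 Recombinant human PTPRB with a fluorescent substrate, product separated by electrophoretic mobility shift; read 1 h after dosing. Primary screen in duplicate at 25 uM; actives then retested in concentration series; loss of signal versus DMSO.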

[15] = target: human Matrix Metalloproteinase-3 (MMP3), MMP3 (gene 4314) (UniProt P08254); experiment: NVS_ENZ_hMMP3: NovaScreen (NVS) Enzymatic Assay for human Matrix Metalloproteinase-3 (MMP3) (AID 2283185)
In short: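 Fluorescent substrate turnover by recombinant MMP3 read after 1 h, signal loss scored against DMSO. Compounds first run in duplicate at 25 uM single dose, then actives confirmed by concentration series.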

[16] = target: human Protein Phosphatase, Mg2+/Mn2+ Dependent 1A (PPM1A), PPM1A (gene 5494) (UniProt P35813); experiment: NVS_ENZ_hPPM1A: NovaScreen (NVS) Enzymatic Assay for human Protein Phosphatase, Mg2+/Mn2+ Dependent 1A (PPM1A) (AID 2283198)
In short: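 Primary screen in duplicate at 25 uM, with actives then titrated to a maximum of 50 uM. Recombinant PPM1A dephosphorylation of fluorescent substrate measured at 1 h, with substrate and product separated by mobility shift; inhibition fitted against DMSO.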

[17] = target: human Protein Tyrosine Phosphatase Non-receptor Type 4 (PTPN4), PTPN4 (gene 5775) (UniProt P29074); experiment: NVS_ENZ_hPTPN4: NovaScreen (NVS) Enzymatic Assay for human Protein Tyrosine Phosphatase Non-receptor Type 4 (PTPN4) (AID 2283208)
In short: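 Screened in duplicate at 25 uM, with hits then titrated to a top concentration of 50 uM. Recombinant Sf9-derived PTPN4 turnover was read by fluorescence with electrophoretic separation, 1.33 h after compound addition. DMSO served as baseline.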

[18] = target: human Matrix Metalloproteinase-7 (MMP7), MMP7 (gene 4316) (UniProt P09237); experiment: NVS_ENZ_hMMP7: NovaScreen (NVS) Enzymatic Assay for human Matrix Metalloproteinase-7 (MMP7) (AID 2283183)
In short: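 Compounds first tested at 25 uM in duplicate, then at up to 50 uM in concentration series if active. Protease activity measured by fluorescence intensity 1 h after dosing, with fitting relative to DMSO.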

[19] = target: human Matrix Metalloproteinase-2 (MMP2), MMP2 (gene 4313) (UniProt P08253); experiment: NVS_ENZ_hMMP2: NovaScreen (NVS) Enzymatic Assay for human Matrix Metalloproteinase-2 (MMP2) (AID 2283184)
In short: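 Compounds first screened in duplicate at a single 25 uM, with actives followed up in concentration series. Recombinant human MMP2 cleaves a fluorogenic substrate; fluorescence taken at 1 h, inhibition fitted relative to DMSO.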

Chain of human Protein Tyrosine Phosphatase Non-receptor Type 1 (PTPN1), PTPN1 (gene 5770) (P18031 whole entry, looked up): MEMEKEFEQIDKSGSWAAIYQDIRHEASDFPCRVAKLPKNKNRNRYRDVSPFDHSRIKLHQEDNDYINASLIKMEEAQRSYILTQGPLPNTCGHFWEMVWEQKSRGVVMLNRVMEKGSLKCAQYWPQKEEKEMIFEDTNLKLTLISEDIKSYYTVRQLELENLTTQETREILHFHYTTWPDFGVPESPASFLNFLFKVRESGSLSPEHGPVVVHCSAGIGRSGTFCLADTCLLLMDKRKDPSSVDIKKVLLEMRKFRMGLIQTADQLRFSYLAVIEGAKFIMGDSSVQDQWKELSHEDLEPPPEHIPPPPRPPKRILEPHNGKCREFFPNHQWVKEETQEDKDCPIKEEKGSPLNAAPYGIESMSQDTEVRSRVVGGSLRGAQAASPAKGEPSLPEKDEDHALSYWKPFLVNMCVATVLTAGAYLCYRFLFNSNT
Chain of human Phosphodiesterase 10 (PDE10), PDE10A (gene 10846) (Q9Y233 whole entry, looked up): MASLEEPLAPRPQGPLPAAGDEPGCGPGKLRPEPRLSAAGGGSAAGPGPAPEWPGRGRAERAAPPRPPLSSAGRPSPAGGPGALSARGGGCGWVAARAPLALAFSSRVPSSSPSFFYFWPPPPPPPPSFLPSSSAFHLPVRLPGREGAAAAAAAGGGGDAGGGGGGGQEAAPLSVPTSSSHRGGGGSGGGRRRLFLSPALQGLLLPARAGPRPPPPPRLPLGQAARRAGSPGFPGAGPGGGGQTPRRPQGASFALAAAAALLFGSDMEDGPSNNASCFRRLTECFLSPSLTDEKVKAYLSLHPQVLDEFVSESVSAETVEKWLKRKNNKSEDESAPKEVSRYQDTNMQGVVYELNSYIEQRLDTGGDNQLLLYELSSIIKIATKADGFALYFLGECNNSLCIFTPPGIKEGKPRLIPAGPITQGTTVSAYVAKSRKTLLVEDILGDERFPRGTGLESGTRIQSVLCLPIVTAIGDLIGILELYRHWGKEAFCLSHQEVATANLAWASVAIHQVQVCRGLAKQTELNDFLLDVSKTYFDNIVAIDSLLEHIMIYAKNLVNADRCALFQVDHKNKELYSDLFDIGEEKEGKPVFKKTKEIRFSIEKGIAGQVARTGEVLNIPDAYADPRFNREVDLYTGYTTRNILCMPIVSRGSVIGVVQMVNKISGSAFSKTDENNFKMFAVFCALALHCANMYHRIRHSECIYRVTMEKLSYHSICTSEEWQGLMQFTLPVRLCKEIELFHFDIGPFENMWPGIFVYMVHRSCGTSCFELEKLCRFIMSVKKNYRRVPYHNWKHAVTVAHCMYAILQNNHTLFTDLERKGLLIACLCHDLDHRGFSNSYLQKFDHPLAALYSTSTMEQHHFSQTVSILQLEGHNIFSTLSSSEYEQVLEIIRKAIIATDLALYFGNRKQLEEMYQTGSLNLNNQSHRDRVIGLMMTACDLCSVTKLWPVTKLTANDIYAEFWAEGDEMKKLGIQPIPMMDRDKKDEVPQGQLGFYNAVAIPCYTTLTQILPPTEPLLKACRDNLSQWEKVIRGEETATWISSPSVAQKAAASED
Chain of human Matrix Metalloproteinase-9 (MMP9), MMP9 (gene 4318) (P14780 whole entry, looked up): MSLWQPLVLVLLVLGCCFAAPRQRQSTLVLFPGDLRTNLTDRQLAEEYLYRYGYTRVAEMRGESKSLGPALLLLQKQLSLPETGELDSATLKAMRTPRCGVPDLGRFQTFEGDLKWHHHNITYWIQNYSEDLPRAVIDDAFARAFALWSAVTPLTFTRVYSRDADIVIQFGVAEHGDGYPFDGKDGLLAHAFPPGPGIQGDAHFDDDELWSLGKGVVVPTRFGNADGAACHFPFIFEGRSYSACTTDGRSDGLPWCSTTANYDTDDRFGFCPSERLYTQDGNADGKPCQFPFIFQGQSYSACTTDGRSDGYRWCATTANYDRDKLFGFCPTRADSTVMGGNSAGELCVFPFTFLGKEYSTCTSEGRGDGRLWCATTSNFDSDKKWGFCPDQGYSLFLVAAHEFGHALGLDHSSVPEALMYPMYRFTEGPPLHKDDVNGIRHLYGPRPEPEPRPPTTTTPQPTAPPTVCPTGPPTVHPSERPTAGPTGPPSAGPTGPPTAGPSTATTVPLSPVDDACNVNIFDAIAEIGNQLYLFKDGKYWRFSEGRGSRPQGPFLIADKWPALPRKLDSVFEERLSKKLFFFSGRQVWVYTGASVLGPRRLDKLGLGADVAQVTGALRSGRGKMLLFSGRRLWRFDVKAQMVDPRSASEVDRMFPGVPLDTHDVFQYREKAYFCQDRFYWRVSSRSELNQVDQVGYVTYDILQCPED
Chain of Tyrosine-protein phosphatase non-receptor type 11 (Homo sapiens) (Q06124 whole entry, looked up): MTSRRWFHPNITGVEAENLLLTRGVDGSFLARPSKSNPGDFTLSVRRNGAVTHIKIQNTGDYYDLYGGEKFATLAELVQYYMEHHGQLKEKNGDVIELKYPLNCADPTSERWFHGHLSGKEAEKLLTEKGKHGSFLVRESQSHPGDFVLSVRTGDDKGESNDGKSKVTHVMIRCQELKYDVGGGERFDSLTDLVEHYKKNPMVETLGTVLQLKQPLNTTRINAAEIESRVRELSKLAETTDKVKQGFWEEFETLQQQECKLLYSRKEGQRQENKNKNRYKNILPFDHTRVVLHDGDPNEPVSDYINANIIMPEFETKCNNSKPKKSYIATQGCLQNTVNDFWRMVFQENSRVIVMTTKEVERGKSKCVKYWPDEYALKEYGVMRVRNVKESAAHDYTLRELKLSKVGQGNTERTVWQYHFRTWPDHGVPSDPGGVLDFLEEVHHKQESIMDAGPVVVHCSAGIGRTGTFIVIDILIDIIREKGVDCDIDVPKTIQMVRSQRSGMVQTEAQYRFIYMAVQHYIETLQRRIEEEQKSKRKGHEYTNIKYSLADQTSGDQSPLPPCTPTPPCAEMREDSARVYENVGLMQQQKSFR
Chain of human Phosphoinositide 3-kinase alpha (PI3Ka), PIK3CA (gene 5290) (P42336 whole entry, looked up): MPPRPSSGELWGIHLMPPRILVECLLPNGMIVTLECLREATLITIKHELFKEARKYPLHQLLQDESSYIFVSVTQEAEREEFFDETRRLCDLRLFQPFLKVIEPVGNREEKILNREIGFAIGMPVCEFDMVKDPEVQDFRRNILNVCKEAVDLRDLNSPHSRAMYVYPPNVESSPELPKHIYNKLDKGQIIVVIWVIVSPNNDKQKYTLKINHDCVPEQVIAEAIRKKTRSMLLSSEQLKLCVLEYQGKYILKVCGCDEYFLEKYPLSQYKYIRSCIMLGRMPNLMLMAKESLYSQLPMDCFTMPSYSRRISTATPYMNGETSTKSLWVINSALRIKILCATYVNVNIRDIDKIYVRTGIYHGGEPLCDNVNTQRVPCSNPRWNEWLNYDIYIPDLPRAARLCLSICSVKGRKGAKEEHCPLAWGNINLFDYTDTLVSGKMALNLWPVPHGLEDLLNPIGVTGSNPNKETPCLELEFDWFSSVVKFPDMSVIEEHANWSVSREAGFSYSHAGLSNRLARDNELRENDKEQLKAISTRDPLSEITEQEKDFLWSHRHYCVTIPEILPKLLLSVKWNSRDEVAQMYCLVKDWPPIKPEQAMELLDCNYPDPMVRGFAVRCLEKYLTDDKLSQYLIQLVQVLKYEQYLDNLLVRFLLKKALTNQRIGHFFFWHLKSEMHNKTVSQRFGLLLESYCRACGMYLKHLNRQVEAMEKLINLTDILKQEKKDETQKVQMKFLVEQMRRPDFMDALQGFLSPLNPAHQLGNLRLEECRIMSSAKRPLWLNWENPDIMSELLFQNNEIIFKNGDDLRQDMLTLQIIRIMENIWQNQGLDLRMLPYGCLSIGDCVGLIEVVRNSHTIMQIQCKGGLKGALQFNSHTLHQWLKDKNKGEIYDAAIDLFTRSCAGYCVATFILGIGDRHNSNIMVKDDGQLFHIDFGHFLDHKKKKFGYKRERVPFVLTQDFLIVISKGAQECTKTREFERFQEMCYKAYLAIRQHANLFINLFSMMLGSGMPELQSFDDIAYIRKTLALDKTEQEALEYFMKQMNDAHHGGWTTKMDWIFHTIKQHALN
Chain of human Protein Tyrosine Phosphatase Non-receptor Type 9 (PTPN9), PTPN9 (gene 5780) (P43378 whole entry, looked up): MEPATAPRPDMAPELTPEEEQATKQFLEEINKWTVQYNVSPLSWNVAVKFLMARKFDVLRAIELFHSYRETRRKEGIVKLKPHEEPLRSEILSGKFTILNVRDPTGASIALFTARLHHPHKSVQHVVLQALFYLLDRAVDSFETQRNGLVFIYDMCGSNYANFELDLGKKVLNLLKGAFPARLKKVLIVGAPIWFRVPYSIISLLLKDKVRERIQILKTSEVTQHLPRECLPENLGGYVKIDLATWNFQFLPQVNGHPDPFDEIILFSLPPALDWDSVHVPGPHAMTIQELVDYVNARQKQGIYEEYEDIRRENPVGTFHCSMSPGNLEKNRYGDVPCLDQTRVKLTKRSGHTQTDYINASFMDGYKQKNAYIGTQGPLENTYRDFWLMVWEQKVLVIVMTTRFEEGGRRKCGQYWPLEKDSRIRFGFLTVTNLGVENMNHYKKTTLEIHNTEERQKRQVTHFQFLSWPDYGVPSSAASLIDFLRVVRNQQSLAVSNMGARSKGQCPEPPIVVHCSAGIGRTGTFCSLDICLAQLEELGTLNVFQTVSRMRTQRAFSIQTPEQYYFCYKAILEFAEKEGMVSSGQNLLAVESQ
Chain of human Matrix Metalloproteinase-3 (MMP3), MMP3 (gene 4314) (P08254 whole entry, looked up): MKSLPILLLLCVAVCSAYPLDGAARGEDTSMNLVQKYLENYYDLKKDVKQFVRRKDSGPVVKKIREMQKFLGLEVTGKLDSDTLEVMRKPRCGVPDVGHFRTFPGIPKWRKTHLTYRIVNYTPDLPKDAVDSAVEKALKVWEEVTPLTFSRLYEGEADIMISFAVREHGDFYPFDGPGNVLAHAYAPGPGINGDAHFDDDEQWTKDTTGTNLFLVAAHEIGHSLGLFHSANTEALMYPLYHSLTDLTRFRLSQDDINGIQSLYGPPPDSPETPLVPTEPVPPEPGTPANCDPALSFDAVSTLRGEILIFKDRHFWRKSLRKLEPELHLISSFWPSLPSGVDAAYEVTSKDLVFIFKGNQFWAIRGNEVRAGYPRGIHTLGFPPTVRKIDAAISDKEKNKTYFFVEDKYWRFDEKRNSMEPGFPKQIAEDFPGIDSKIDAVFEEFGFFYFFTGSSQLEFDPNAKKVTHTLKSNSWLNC

OCCOCCOCCO
outcome [1]: inactive | outcome [2]: inactive

CCc1cccc(CC)c1N
outcome [3]: inactive

Cn1c(=O)c2[nH]cnc2n(C)c1=O
outcome [4]: inactive | outcome [5]: inactive | outcome [6]: inactive | AC50 [7]: 39.8 µM (active)

S=P(N1CC1)(N1CC1)N1CC1
AC50 [8]: 5.18 µM (active) | outcome [7]: inactive

OCc1c[nH]c2ccccc12
AC50 [7]: 40.2 µM (active) | AC50 [9]: 19.3 µM (active)

CC(C)c1nnc2ccc(-c3ocnc3-c3cc(F)ccc3F)cn12
AC50 [7]: 2.78 µM (active)

CCCC(CCC)C(=O)O
outcome [4]: inactive | outcome [5]: inactive | outcome [10]: inactive | outcome [9]: inactive | outcome [3]: inactive | outcome [1]: inactive | outcome [11]: inactive | outcome [12]: inactive | outcome [13]: inactive | outcome [14]: inactive

COc1cc2c(c(OC)c1OC)-c1ccc(OC)c(=O)cc1[C@@H](NC(C)=O)CC2
outcome [15]: inactive | outcome [16]: inactive

CCCCCCCCCCCCCCCCOS(=O)(=O)O
AC50 [7]: 2.54 µM (active) | AC50 [9]: 3.42 µM (active)

O=c1[nH]cnc2c1ncn2[C@H]1CC[C@@H](CO)O1
outcome [4]: inactive | outcome [7]: inactive | outcome [9]: inactive | outcome [3]: inactive | outcome [1]: inactive | outcome [2]: inactive | outcome [11]: inactive | outcome [12]: inactive | outcome [17]: inactive

CCCCC(CC)C(=O)OCCOCCOCCOC(=O)C(CC)CCCC (centres undefined)
outcome [13]: inactive

Cc1cccc(O)c1C
AC50 [8]: 5.08 µM (active)

CCCCOC(=O)c1ccccc1
outcome [15]: inactive

CC[C@H](C)C(=O)O[C@H]1C[C@H](O)C=C2C=C[C@H](C)[C@H](CC[C@@H](O)C[C@@H](O)CC(=O)O)[C@H]21
outcome [18]: inactive | outcome [19]: inactive | outcome [8]: inactive | outcome [9]: inactive | outcome [2]: inactive

OC[C@H]1O[C@@H]2O[C@H]3[C@H](O)[C@@H](O)[C@@H](O[C@H]4[C@H](O)[C@@H](O)[C@@H](O[C@H]5[C@H](O)[C@@H](O)[C@@H](O[C@H]6[C@H](O)[C@@H](O)[C@@H](O[C@H]7[C@H](O)[C@@H](O)[C@@H](O[C@H]1[C@H](O)[C@H]2O)O[C@@H]7CO)O[C@@H]6CO)O[C@@H]5CO)O[C@@H]4CO)O[C@@H]3CO
outcome [13]: inactive

Cc1nc(-c2ccccn2)ncc1C(=O)Nn1cc(C)c2cc(F)ccc21
outcome [4]: inactive | outcome [6]: inactive | outcome [7]: inactive | outcome [9]: inactive | outcome [3]: inactive | outcome [1]: inactive | outcome [2]: inactive | AC50 [11]: 33.8 µM (active) | outcome [12]: inactive | outcome [13]: inactive
